Experimental data reported in PubChem BioAssay (Tox21).
Results filed as inconclusive are left out. Where a call stands in place of a potency, no number is given. Active and inactive are the calls of the source. Unless noted, calls come from the whole dose curve; as a rule, active = well fitted curve in the direction sought with a large enough effect in the repeat runs; inconclusive = weak or mixed curves; inactive = no such curve, though single readings can be large; an effect the other way counts as inactive or inconclusive.

Tests used:
[1] = qHTS assay for small molecule agonists of the p53 signaling pathway (AID 651631; calls by dose curve; note: nearly all actives have a fitted effect of over 15% in size)
Outline: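 Testing took place in human colorectal HCT-116 cells with stable p53RE-driven beta-lactamase. After 16 h of compound exposure at 37 °C, a FRET substrate was added and fluorescence recorded 2 h later.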

[2] = qHTS assay for small molecules that induce genotoxicity in human embryonic kidney cells expressing luciferase-tagged ATAD5 (AID 651632); note: nearly all actives have a fitted effect of over 15% in size
Outline: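 Reporter cells (HEK293T) express luciferase-tagged ATAD5, a protein that accumulates after DNA damage. Treat 16 hr at 37C/5% CO2, add Amplite, wait 30 min at RT, and read luminescence.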

[3] = qHTS assay for small molecule agonists of the p53 signaling pathway - cell viability (AID 651633; calls by dose curve; note: nearly all actives have a fitted effect of over 30% in size)
Outline: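 p53RE-bla cells, seeded at 4,000 per well and rested 5 h at 37 C/5% CO2, received compounds in DMSO for 16 h at 37 C. CellTiter-Glo was then added, and luminescence was read after 30 min at room temperature to gauge cytotoxicity.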

[4] = qHTS assay for small molecules that induce genotoxicity in human embryonic kidney cells expressing luciferase-tagged ATAD5 - cell viability (AID 651634; calls by dose curve; note: nearly all actives have a fitted effect of over 25% in size)
Outline: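 Seeding of 2,000 HEK293T ATAD5-luciferase cells per well preceded pin-tool compound transfer. Plates sat 15.5 hr at 37C under 5% CO2, then fluorescence was read after 30 min with CellTiter-Fluor.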

[5] = qHTS assay for small molecule disruptors of the mitochondrial membrane potential - cell viability (AID 720634; calls by dose curve;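 note: human HepG2 liver cancer cells; nearly all actives have a fitted effect of over 20% in size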)
Outline: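 Measuring cytotoxicity alongside mitochondrial potential, the screen quantified ATP by luminescence in HepG2 cells after 1 hr compound incubation and a 30 min room-temperature CellTiter-Glo step.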

[6] = qHTS assay for small molecule disruptors of the mitochondrial membrane potential (AID 720635); note: potency is the fitted concentration of half-maximal effect
Outline: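 HepG2 cells (2,000/well) attached overnight at 37C, then took compound for 1 hr at 37C, 5% CO2. Mito-MPS dye was added for 30 min; fluorescence was read at 490/535 nm (monomers) and 540/590 nm (aggregates).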

[7] = qHTS assay to test for compound auto fluorescence at 590 nm (red) in HepG2 cells (AID 720674)
Outline: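 Intrinsic compound fluorescence in the red window (Ex/Em 540/590 nm) is measured in attached HepG2 cells exposed for 1 hr, DMSO vehicle as baseline, benchmarked to Rose Bengal sodium.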

[8] = qHTS assay to test for compound auto fluorescence at 535 nm (green) in HepG2 cells (AID 720675)
[9] = qHTS assay to test for compound auto fluorescence at 460 nm (blue) in HEK293 cells (AID 720678)
Outline: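 Cells were seeded and left to adhere for 4-5 hr at 37C. Compounds were then pin-transferred. After an overnight incubation at 37C under 5% CO2, intrinsic fluorescence at 405/460 nm was measured and referenced to triamterene.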

[10] = qHTS assay to test for compound auto fluorescence at 590 nm (red) in HEK293 cells (AID 720679)
Outline: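 Each well held 2,000 HEK293 cells in medium containing 10% dialyzed FBS. Following 4-5 hr attachment at 37C, 23 nL test compound or DMSO was added; plates sat overnight, and red fluorescence (540/590nm) was recorded.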

[11] = qHTS assay to test for compound auto fluorescence at 535 nm (green) in HEK293 cells (AID 720680)
[12] = qHTS assay to test for compound auto fluorescence at 460 nm (blue) in HEK293 cell free culture (AID 720681)
Outline: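 Test compounds were pinned into cell-free culture medium (DMEM with 10% FBS) and fluorescence was read directly at Ex/Em 405/460 nm. Signals were expressed as fluorescence equivalents of triamterene, with DMSO vehicle as control.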

[13] = qHTS assay to test for compound auto fluorescence at 535 nm (green) in HEK293 cell free culture (AID 720682)
Outline: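 DMEM + 10% FBS, cell-free; cpd or DMSO pinned in; Ex485/Em535 read; output as fluorescein-equivalent signal.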

[14] = qHTS assay to test for compound auto fluorescence at 590 nm (red) in HEK293 cell free culture (AID 720683)
Outline: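 Tox21 10K library compounds were pinned into cell-free DMEM with 10% FBS and fluorescence was read at excitation 540 nm. Activity is expressed as Rose Bengal sodium equivalency.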

[15] = qHTS assay to test for compound auto fluorescence at 590 nm (red) in HepG2 cell free culture (AID 720684)
Outline: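 Red fluorescence (540 nm excitation, 590 nm emission) was measured after compound transfer into cell-free MEM supplemented with 10% FBS. Values are equivalencies against Rose Bengal sodium.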

[16] = qHTS assay to test for compound auto fluorescence at 460 nm (blue) in HepG2 cell free culture (AID 720685)
Outline: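 Compound (23 nL) or DMSO pinned into cell-free MEM with 10% FBS; blue fluorescence read at 405/460 nm excitation/emission, expressed as auto-fluorescence equivalency to triamterene.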

[17] = qHTS assay to test for compound auto fluorescence at 535 nm (green) in HepG2 cell free culture (AID 720686)
[18] = qHTS assay to test for compound auto fluorescence at 460 nm (blue) in HepG2 cells (AID 720687)
Outline: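 Cells (2,000/well in MEM with 10% FBS) attached overnight at 37 C, then were exposed to compound or DMSO for 1 hr at 37 C, 5% CO2. Fluorescence read at Ex/Em 405/460 nm, expressed as triamterene-equivalent signal.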

[19] = target: Glucocorticoid receptor (Homo sapiens) (UniProt P04150); assay: qHTS assay to identify small molecule agonists of the glucocorticoid receptor (GR) signaling pathway (AID 720691; active = well fitted activation curve with a large enough effect in the signal ratio in the repeat runs, not every such curve was filed as active; the % refers to the signal ratio; note: potency is the fitted concentration of half-maximal effect); details: GR-bla HeLa, beta-lactamase reporter ratio, 18 h; activation: at 62.4 µM (top of the series)
Glucocorticoid receptor (Homo sapiens), sequence (P04150 whole entry, looked up): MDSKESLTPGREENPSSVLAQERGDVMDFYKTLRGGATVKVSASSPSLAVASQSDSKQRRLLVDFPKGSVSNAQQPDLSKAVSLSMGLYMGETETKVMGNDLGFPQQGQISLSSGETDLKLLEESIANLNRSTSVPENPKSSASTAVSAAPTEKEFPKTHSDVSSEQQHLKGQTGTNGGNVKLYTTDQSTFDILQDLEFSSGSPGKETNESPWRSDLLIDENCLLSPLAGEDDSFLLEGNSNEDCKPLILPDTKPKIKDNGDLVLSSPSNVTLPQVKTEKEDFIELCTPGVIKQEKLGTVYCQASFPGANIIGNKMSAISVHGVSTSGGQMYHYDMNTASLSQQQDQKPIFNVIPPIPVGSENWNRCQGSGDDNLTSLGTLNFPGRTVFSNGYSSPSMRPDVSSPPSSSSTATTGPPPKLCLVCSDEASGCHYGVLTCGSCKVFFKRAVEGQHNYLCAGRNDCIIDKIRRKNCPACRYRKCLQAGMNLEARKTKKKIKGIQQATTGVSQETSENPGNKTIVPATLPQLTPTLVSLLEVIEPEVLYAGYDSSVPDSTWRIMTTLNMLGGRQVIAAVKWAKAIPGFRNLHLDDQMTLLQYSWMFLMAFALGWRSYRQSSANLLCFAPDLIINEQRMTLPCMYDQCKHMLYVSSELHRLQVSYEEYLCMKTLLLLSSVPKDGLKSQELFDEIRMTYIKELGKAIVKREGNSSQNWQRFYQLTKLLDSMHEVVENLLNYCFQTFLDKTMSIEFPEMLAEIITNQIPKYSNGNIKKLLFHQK
Outline: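 Reporter read-out: fluorescence intensity following 2 h room-temperature LiveBLAzer B/G FRET substrate loading. Prior step: GR-bla HeLa cells held 4 h, then treated 18 h at 37 C.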

[20] = target: Glucocorticoid receptor (Homo sapiens) (UniProt P04150); assay: qHTS assay to identify small molecule antagonists of the glucocorticoid receptor (GR) signaling pathway (AID 720692; active = well fitted inhibition curve with a large enough effect in the signal ratio in the repeat runs, not every such curve was filed as active; the % refers to the signal ratio)
Outline: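 Dexamethasone (5 nM final) stimulated a stably integrated GRE-beta-lactamase reporter in HeLa cells during 18 h co-incubation with compounds; signal was quantified as fluorescence intensity of B/G FRET substrate after 2 h.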

Structure (SMILES) | Potency [1] | Potency [2] | Potency [3] | Potency [4] | Potency [5] | Potency [6] | Potency [7] | Potency [8] | Potency [9] | Potency [10] | Potency [11] | Potency [12] | Potency [13] | Potency [14] | Potency [15] | outcome [16] | Potency [17] | outcome [18] | Potency [19] | Potency [20]
C[C@H]1C[C@H]2[C@@H]3CCC4=CC(=O)C=C[C@]4(C)[C@@]3(F)[C@@H](O)C[C@]2(C)[C@@]1(O)C(=O)CCl | inactive | inactive | inactive | inactive | inactive | 11.9 µM (active) | inactive | inactive | inactive | inactive | inactive | inactive | inactive | inactive | inactive | inactive | inactive | inactive | 0.0017 µM (active) | –
CC(=O)OC[C@H]1O[C@@H](O[C@H]2[C@H](O)[C@@H](OC(=O)c3ccccc3C(=O)O)[C@H](O)O[C@@H]2COC(C)=O)[C@H](O)[C@@H](OC(=O)c2ccccc2C(=O)O)[C@@H]1O | inactive | inactive | inactive | inactive | inactive | inactive | inactive | inactive | inactive | inactive | inactive | inactive | inactive | inactive | inactive | inactive | inactive | inactive | inactive | inactive
O=P(O)(O)OC(CO)CO | inactive | inactive | inactive | inactive | inactive | inactive | inactive | inactive | inactive | inactive | inactive | inactive | inactive | inactive | inactive | inactive | inactive | inactive | inactive | –
C[N+]1(C)CCN(CC(O)(c2ccccc2)C2CCCCC2)CC1 (stereo not drawn) | inactive | inactive | inactive | inactive | inactive | inactive | inactive | inactive | inactive | inactive | inactive | inactive | inactive | inactive | inactive | inactive | inactive | inactive | inactive | inactive
NCCCC[C@H](NC(=O)[C@@H]1CCCN1C(=O)[C@@H]1CSSC[C@H](N)C(=O)N[C@@H](Cc2ccccc2)C(=O)N[C@@H](Cc2ccccc2)C(=O)N[C@@H](CCC(N)=O)C(=O)N[C@@H](CC(N)=O)C(=O)N1)C(=O)NCC(N)=O | inactive | inactive | inactive | inactive | inactive | inactive | inactive | inactive | inactive | inactive | inactive | inactive | inactive | inactive | inactive | inactive | inactive | inactive | inactive | inactive
CC(C)CN(C[C@@H](OP(=O)(O)O)[C@H](Cc1ccccc1)NC(=O)O[C@H]1CCOC1)S(=O)(=O)c1ccc(N)cc1 | inactive | inactive | inactive | inactive | inactive | inactive | inactive | inactive | inactive | inactive | inactive | inactive | inactive | inactive | inactive | inactive | inactive | inactive | inactive | inactive
